According to the supplement of paper PMC4022240:
± gives the standard deviation.

Legend:
Assay in all cases: peptide microarray binding signal (635 nm), min-max normalized on array (fraction of array maximum); higher = stronger binding
[1] = biological target: T1, HaloTag-ATRX ADD domain (163-292)
T1 chain: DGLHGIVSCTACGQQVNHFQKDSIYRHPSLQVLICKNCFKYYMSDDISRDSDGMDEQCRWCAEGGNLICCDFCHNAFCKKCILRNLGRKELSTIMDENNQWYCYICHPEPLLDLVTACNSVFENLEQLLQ
In short: (§1)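 Within each library, mean intensities of triplicate spots were min-max scaled to give the binding signal. The spots were histone 13-mer peptide–cellulose conjugates on nitrocellulose with a Cy3 tracer, blocked overnight at 4°C. They were then probed for 1 h at 4°C using biotin-labelled HaloTag reader fusions (10 nM to 1 μM) with streptavidin-Alexa Fluor 647 or rabbit histone antibodies (1:10,000 to 1:2,000) with anti-rabbit Alexa 647, and scanned at 635 nm for signal and 532 nm for misprints on an Axon GenePix 4000B.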

[2] = biological target: HaloTag-ING2 PHD (mouse Ing2 200-280)
In short: as §1

[3] = biological target: anti-H3K4me3 antibody ab8580
In short: as §1

[4] = biological target: anti-H3K9me3 antibody ab8898
In short: as §1

[5] = peptide region: H3 112-124, peptide modifications: H3R116cit, binder concentration: 1:2,000 dilution
[6] = peptide region: H3 112-124, peptide modifications: H3R116cit, binder concentration: 1:10,000 dilution
[7] = peptide region: H3 112-124, peptide modifications: H3K115me3 H3K122me1, binder concentration: 1:2,000 dilution
[8] = peptide region: H3 112-124, peptide modifications: H3K115me3 H3K122me1, binder concentration: 1:10,000 dilution
[9] = peptide region: H3 112-124, peptide modifications: H3K115me3 H3K122ac, binder concentration: 1:2,000 dilution
[10] = peptide region: H3 112-124, peptide modifications: H3K115me3 H3K122ac, binder concentration: 1:10,000 dilution
[11] = peptide region: H3 112-124, peptide modifications: H3K122me3, binder concentration: 1:2,000 dilution
[12] = peptide region: H3 112-124, peptide modifications: H3K122me3, binder concentration: 1:10,000 dilution
[13] = peptide region: H4 1-13, peptide modifications: H4K5ac H4K8ac H4K12ac, binder concentration: 1:2,000 dilution
[14] = peptide region: H4 1-13, peptide modifications: H4K5ac H4K8ac H4K12ac, binder concentration: 1:10,000 dilution

IHAKRVTIMPKDI [H3 112-124 I H A K Rcit V T I M P K D I]
peptide microarray binding signal ([1]; peptide region: H3 112-124, peptide modifications: H3R116cit, binder concentration: 50 nM): 0.00583 ± 8.8e-05 | peptide microarray binding signal ([1]; peptide region: H3 112-124, peptide modifications: H3R116cit, binder concentration: 500 nM): 0.0207 ± 0.0059 | peptide microarray binding signal ([2]; peptide region: H3 112-124, peptide modifications: H3R116cit, binder concentration: 10 nM): 0.00895 ± 0.0012 | peptide microarray binding signal ([2]; peptide region: H3 112-124, peptide modifications: H3R116cit, binder concentration: 100 nM): 0.00992 ± 0.0023 | peptide microarray binding signal [3, 5]: 0.00451 ± 0.0016 | peptide microarray binding signal [3, 6]: 0.00359 ± 0.00055 | peptide microarray binding signal [4, 5]: 0.00177 ± 0.00034 | peptide microarray binding signal [4, 6]: 0.00179 ± 8.5e-05

IHAKRVTIMPKDI [H3 112-124 I H A Kme3 R V T I M P Kme D I]
peptide microarray binding signal ([1]; peptide region: H3 112-124, peptide modifications: H3K115me3 H3K122me1, binder concentration: 50 nM): 0.006489 ± 2.2e-05 | peptide microarray binding signal ([1]; peptide region: H3 112-124, peptide modifications: H3K115me3 H3K122me1, binder concentration: 500 nM): 0.0138 ± 0.00023 | peptide microarray binding signal ([2]; peptide region: H3 112-124, peptide modifications: H3K115me3 H3K122me1, binder concentration: 10 nM): 0.0505 ± 0.0051 | peptide microarray binding signal ([2]; peptide region: H3 112-124, peptide modifications: H3K115me3 H3K122me1, binder concentration: 100 nM): 0.0785 ± 0.0067 | peptide microarray binding signal [3, 7]: 0.0317 ± 0.0091 | peptide microarray binding signal [3, 8]: 0.0326 ± 0.0097 | peptide microarray binding signal [4, 7]: 0.0313 ± 0.0018 | peptide microarray binding signal [4, 8]: 0.0119 ± 0.00075

IHAKRVTIMPKDI [H3 112-124 I H A Kme3 R V T I M P Kac D I]
peptide microarray binding signal ([1]; peptide region: H3 112-124, peptide modifications: H3K115me3 H3K122ac, binder concentration: 50 nM): 0.00408 ± 6.9e-05 | peptide microarray binding signal ([1]; peptide region: H3 112-124, peptide modifications: H3K115me3 H3K122ac, binder concentration: 500 nM): 0.00905 ± 0.0013 | peptide microarray binding signal ([2]; peptide region: H3 112-124, peptide modifications: H3K115me3 H3K122ac, binder concentration: 10 nM): 0.0419 ± 0.0077 | peptide microarray binding signal ([2]; peptide region: H3 112-124, peptide modifications: H3K115me3 H3K122ac, binder concentration: 100 nM): 0.0725 ± 0.024 | peptide microarray binding signal [3, 9]: 0.0222 ± 0.0067 | peptide microarray binding signal [3, 10]: 0.0228 ± 0.0068 | peptide microarray binding signal [4, 9]: 0.0259 ± 0.0045 | peptide microarray binding signal [4, 10]: 0.0117 ± 0.0018

IHAKRVTIMPKDI [H3 112-124 I H A K R V T I M P Kme3 D I]
peptide microarray binding signal ([1]; peptide region: H3 112-124, peptide modifications: H3K122me3, binder concentration: 50 nM): 0.00423 ± 4.3e-05 | peptide microarray binding signal ([1]; peptide region: H3 112-124, peptide modifications: H3K122me3, binder concentration: 500 nM): 0.0122 ± 0.00089 | peptide microarray binding signal ([2]; peptide region: H3 112-124, peptide modifications: H3K122me3, binder concentration: 10 nM): 0.00489 ± 0.00015 | peptide microarray binding signal ([2]; peptide region: H3 112-124, peptide modifications: H3K122me3, binder concentration: 100 nM): 0.0106 ± 0.00081 | peptide microarray binding signal [3, 11]: 0.000868 ± 3.3e-05 | peptide microarray binding signal [3, 12]: 0.00126 ± 7.5e-05 | peptide microarray binding signal [4, 11]: 0.0125 ± 0.002 | peptide microarray binding signal [4, 12]: 0.00381 ± 0.00041

SGRGKGGKGLGKG [H4 1-13 S G R G Kac G G Kac G L G Kac G]
peptide microarray binding signal ([1]; peptide region: H4 1-13, peptide modifications: H4K5ac H4K8ac H4K12ac, binder concentration: 50 nM): 0.00417 ± 0.00038 | peptide microarray binding signal ([1]; peptide region: H4 1-13, peptide modifications: H4K5ac H4K8ac H4K12ac, binder concentration: 500 nM): 0.00538 ± 0.00043 | peptide microarray binding signal ([2]; peptide region: H4 1-13, peptide modifications: H4K5ac H4K8ac H4K12ac, binder concentration: 10 nM): 0.00418 ± 0.00011 | peptide microarray binding signal ([2]; peptide region: H4 1-13, peptide modifications: H4K5ac H4K8ac H4K12ac, binder concentration: 100 nM): 0.00645 ± 0.00041 | peptide microarray binding signal [3, 13]: 0.00128 ± 0.00011 | peptide microarray binding signal [3, 14]: 0.001541 ± 1.5e-05 | peptide microarray binding signal [4, 13]: 0.000695 ± 4.8e-05 | peptide microarray binding signal [4, 14]: 0.001441 ± 1.4e-05
